Test results taken from PubChem BioAssay (NCATS).
Results filed as inconclusive are left out. Active and inactive are the calls of the source. The call rests on the fitted dose curve; in most records, active means well fitted curve in the direction sought with a large enough effect; inconclusive means small, poorly fitted or top-dose-only effect, or another doubt; inactive means no such curve, though single readings can be large; an effect the other way counts as inactive or inconclusive.

Tests used:
[1] = Cell Viability - LYMP2-004 (AID 966); further: nearly all actives have a fitted effect of over 65% in size
Outline: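 Viable-cell number estimated from ATP luminescence (CellTiter-Glo) in 2500 human lymphoblastoid cells/well after 24 hr at 37 C with compound. AC50 fitted to the standard Hill equation.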

[2] = Cell Viability - LYMP2-005 (AID 967); further: series mostly up to about 92 µM
Outline: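 Human lymphoblastoid LYMP2-005 cells, 2,500 per well in complete medium, rested 5 h at 37C then compound-treated 24 h at 37C. Intracellular ATP read by CellTiter-Glo luminescence after 30 min at room temperature; AC50 from Hill-equation fits of concentration-response data.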

[3] = Cell Viability - LYMP2-009 (AID 968); further: series mostly up to about 92 µM; nearly all actives have a fitted effect of over 55% in size
[4] = Cell Viability - LYMP2-011 (AID 969);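 further: cells exposed to compound for 24 hours; nearly all actives have a fitted effect of over 60% in size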
Outline: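 Cells seeded at 2500 per well rest 5 hr before compound addition, then incubate 24 hr at 37 C. CellTiter-Glo reagent is added for 30 min at room temperature before luminescence detection.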

[5] = Cell Viability - LYMP2-015 (AID 971); further: nearly all actives have a fitted effect of over 55% in size
Outline: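 AC50 values reflect Hill-model fits of ATP-based luminescence (CellTiter-Glo) from a human lymphoblastoid line, 2500 cells/well, treated 24 hr at 37 C.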

[6] = Cell Viability - LYMP2-017 (AID 972);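 further: series mostly up to about 92 µM; cells exposed to compound for 24 hours at 37 °C; nearly all actives have a fitted effect of over 55% in size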
Outline: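 In this qHTS format, lymphoblastoid cells in complete medium receive test compound for a day at 37 C before ATP content is quantified by luciferase luminescence. Reported AC50 figures come from standard Hill-equation curve fitting.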

[7] = Cell Viability - LYMP2-019 (AID 973); further: nearly all actives have a fitted effect of over 55% in size
Outline: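 AC50 values come from Hill-equation modelling of qHTS concentration-response curves, where viability is measured as luciferase-based ATP luminescence in the lymphoblastoid line after 24 hr compound exposure in complete culture medium.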

[8] = Cell Viability - LYMP2-021 (AID 974)
Outline: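 In qHTS format, compounds are tested against 2500 lymphoblastoid cells per well for 24 h; viable cell number is inferred from ATP-driven luciferase light, and Hill-equation fitting yields AC50 values.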

[9] = Cell Viability - LYMP2-023 (AID 975)
Outline: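 In this qHTS, ATP-based luciferase luminescence (CellTiter-Glo) is quantified in human lymphoblastoid cells after 24 hr compound treatment at 37 C; tetraoctylammonium bromide serves as positive control. Concentration-response curves are Hill-fitted to give AC50.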

[10] = Cell Viability - LYMP2-013 (AID 970)
Outline: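 In complete culture medium, human lymphoblastoid cells were dosed for 24 hr at 37 C, with tetraoctylammonium bromide (6.4pM to 92 uM) as positive control. Viability reflects luciferase-based ATP signal; AC50 derived from concentration-response curves.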

Measured: Potency

Nc1cc(Cl)c(N)c(Cl)c1
inactive: [1] | [2] | [3] | [4] | [5] | [6] | [7] | [8] | [9]

FC(F)(F)c1ccccc1Cl
inactive: [1] | [2] | [3] | [10] | [5] | [6] | [7] | [8] | [9]

Cc1cc(C)cc(O)c1
inactive: [1] | [2] | [3] | [10] | [5] | [6] | [7] | [8] | [9]

COc1ccc(OC)cc1
inactive: [1] | [2] | [3] | [4] | [5] | [6] | [7] | [8] | [9]

Clc1cc(Cl)cc(Cl)c1
inactive: [1] | [2] | [3] | [10] | [5] | [6] | [7] | [8] | [9]

CC(C=O)Cc1ccc(C(C)(C)C)cc1 (configuration not stated)
inactive: [1] | [2] | [3] | [10] | [5] | [6] | [7] | [8] | [9]

C=C(C)C(=O)OC
inactive: [1] | [2] | [3] | [4] | [5] | [6] | [7] | [8] | [9]

Nc1ccc(F)cc1F
inactive: [1] | [2] | [3] | [4] | [5] | [6] | [7] | [8] | [9]

CCN(CC)c1cccc(O)c1
inactive: [1] | [2] | [3] | [4] | [5] | [6] | [7] | [9]

O=C(O)c1c(Cl)cccc1Cl
inactive: [1] | [2] | [3] | [4] | [5] | [6] | [7] | [8] | [9]

Cc1ccc(C)c(O)c1
inactive: [1] | [2] | [3] | [4] | [5] | [6] | [7] | [8] | [9]

CCC(C)(C)C
inactive: [1] | [2] | [3] | [4] | [5] | [6] | [7] | [8] | [9]

Nc1cccc(N)c1
inactive: [1] | [2] | [3] | [4] | [5] | [6] | [7] | [8] | [9]

CC(=O)CC(C)C
inactive: [1] | [2] | [3] | [10] | [5] | [6] | [7] | [8] | [9]

C=Cc1ccc(C=C)cc1
inactive: [1] | [2] | [3] | [4] | [5] | [6] | [7] | [9]

Cc1cc(C2(c3cc(C)c(O)cc3C)OS(=O)(=O)c3ccccc32)c(C)cc1O
inactive: [1] | [2] | [3] | [4] | [5] | [6] | [9]

O=[N+]([O-])c1ccc(CCO)cc1
inactive: [1] | [2] | [3] | [4] | [7] | [9]

OCCO
inactive: [1] | [2] | [3] | [10] | [5] | [6] | [7] | [8] | [9]

O=Cc1ccccc1Cl
inactive: [1] | [2] | [3] | [5] | [6] | [7] | [8] | [9]

CC/C(C)=N/O
inactive: [1] | [2] | [3] | [5] | [6] | [7] | [8] | [9]

ICCc1ccccc1
inactive: [1] | [2] | [4] | [5] | [6] | [7] | [8] | [9]

Nc1cccc(S(=O)(=O)O)c1
inactive: [1] | [2] | [3] | [10] | [5] | [6] | [7] | [8] | [9]

C=CC(=O)OCCCC
inactive: [1] | [2] | [3] | [10] | [5] | [6] | [7] | [8] | [9]

NS(=O)(=O)O
inactive: [1] | [2] | [3] | [5] | [6] | [7] | [8] | [9]

Nc1cccc(C(F)(F)F)c1
inactive: [1] | [2] | [4] | [10] | [5] | [6] | [7] | [8] | [9]

CC(=O)CCc1ccccc1
inactive: [1] | [2] | [4] | [10] | [5] | [6] | [7] | [8] | [9]

CC(O)CC(C)O (configuration not stated)
inactive: [1] | [2] | [4] | [5] | [6] | [7] | [8] | [9]

CC1CCCO1 (configuration not stated)
inactive: [1] | [2] | [3] | [10] | [5] | [6] | [7] | [8] | [9]

O=C1C=CCCC1
inactive: [1] | [2] | [4] | [10] | [5] | [6] | [7] | [8] | [9]

Nc1ccccc1[N+](=O)[O-]
inactive: [1] | [2] | [4] | [10] | [5] | [6] | [7] | [8] | [9]

OC/C(Br)=C(\Br)CO
inactive: [1] | [2] | [3] | [5] | [6] | [7] | [8] | [9]

C=Cc1ccccc1C=C
inactive: [1] | [2] | [4] | [5] | [6] | [7] | [9]

FC(F)(F)c1cccc(Cl)c1
inactive: [1] | [2] | [4] | [10] | [5] | [6] | [7] | [8] | [9]

COc1cccc(N)c1
inactive: [1] | [2] | [10] | [5] | [6] | [7] | [8] | [9]

C=CCCC
inactive: [1] | [2] | [4] | [10] | [5] | [6] | [7] | [8] | [9]

Cc1cccc(C)c1O
inactive: [1] | [2] | [3] | [5] | [6] | [7] | [8] | [9]

N#CCc1ccccc1[N+](=O)[O-]
inactive: [1] | [2] | [4] | [10] | [5] | [6] | [7] | [8] | [9]

CCOc1ccccc1N
inactive: [1] | [2] | [3] | [5] | [6] | [7] | [8] | [9]

NC(=O)/N=N/C(N)=O
inactive: [1] | [2] | [4] | [5] | [6] | [7] | [8] | [9]

CCOC(=O)C(C)C(C)=O (configuration not stated)
inactive: [1] | [2] | [4] | [10] | [5] | [6] | [7] | [8] | [9]

Cc1cc(C)c(N)cc1C
inactive: [1] | [2] | [4] | [10] | [5] | [6] | [7] | [8] | [9]

Nc1ccccc1S(=O)(=O)O
inactive: [1] | [2] | [3] | [10] | [5] | [6] | [7] | [8] | [9]

O=C1OC(=O)c2cc([N+](=O)[O-])ccc21
inactive: [1] | [2] | [4] | [10] | [5] | [6] | [7] | [8] | [9]

Nc1cccc(O)c1
inactive: [1] | [2] | [4] | [5] | [6] | [7] | [8] | [9]

Cc1ccc([N+](=O)[O-])c(N)c1
inactive: [1] | [2] | [4] | [10] | [5] | [6] | [7] | [9]

CC(=O)c1cccc([N+](=O)[O-])c1
inactive: [1] | [2] | [4] | [10] | [5] | [6] | [7] | [9]

ClCCl
inactive: [1] | [2] | [4] | [10] | [5] | [6] | [7] | [9]

Cc1cccc(C)c1
inactive: [1] | [2] | [3] | [5] | [6] | [7] | [8] | [9]

Cc1ccccc1C#N
inactive: [1] | [2] | [4] | [10] | [5] | [6] | [7] | [8] | [9]

O=c1[nH][nH]c(=O)c2cc([N+](=O)[O-])ccc12
inactive: [1] | [2] | [4] | [10] | [5] | [6] | [7] | [8] | [9]

CCCCCCCCN
inactive: [1] | [2] | [4] | [10] | [5] | [6] | [7] | [9]

CC(=O)c1nccs1
inactive: [1] | [2] | [4] | [10] | [5] | [6] | [7] | [8] | [9]

CNC(=O)N(c1ccccc1)c1ccccc1
inactive: [1] | [2] | [4] | [10] | [5] | [6] | [7] | [9]

O=C1CCC(=O)O1
inactive: [1] | [2] | [4] | [10] | [5] | [6] | [7] | [8] | [9]

CCNc1cc(O)ccc1C
inactive: [1] | [2] | [4] | [10] | [5] | [6] | [7] | [8] | [9]

O=Cc1cccc(Br)c1
inactive: [1] | [2] | [4] | [10] | [5] | [6] | [7] | [8] | [9]

Cc1c(N)cccc1N
inactive: [1] | [2] | [4] | [10] | [5] | [6] | [7] | [8] | [9]

COC(=O)CS
inactive: [1] | [2] | [4] | [10] | [5] | [6] | [7] | [8] | [9]

CCCCCCO
inactive: [2] | [3] | [10] | [5] | [6] | [7] | [8] | [9]

Nc1cccc([N+](=O)[O-])c1
inactive: [2] | [3] | [4] | [10] | [5] | [6] | [7] | [9]

Cc1ccc(C)cc1
inactive: [2] | [10] | [5] | [6] | [7] | [8] | [9]

CCOc1ccc(NC(C)=O)cc1N
inactive: [2] | [3] | [10] | [5] | [6] | [7] | [8] | [9]
